Results filed as inconclusive are left out. The source made the active and inactive calls. The call rests on the fitted dose curve; in most records, active means well fitted curve in the direction sought with a large enough effect; inconclusive means small, poorly fitted or top-dose-only effect, or effect the other way, or another doubt; inactive means no such curve, though single readings can be large or run the other way.
target: Pyruvate kinase PKM (Homo sapiens) (UniProt P14618); test: Secondary assay for Activators of Human Pyruvate Kinase M1 isoform; conditions: purified hPK-M1, LDH-coupled NADH fluorescence kinetic; series mostly up to 57.5 µM
From the text: Confirmatory assay NIH Chemical Genomics Center [NCGC] Matthew G. Vander Heiden, M.D., Ph.D. [Harvard Medical School, 77 Avenue Louis Pasteur, Boston, MA 02115] NCGC Assay Overview: Human pyruvate kinase […] (hPK-M1)enzyme was supplied as a highly purified (>95% pure) preparation from Harvard Medical School and a secondary assay was used to evaluate compounds. This assay couples the formation of pyruvate from hPK-R using lactate dehydrogenase (LDH) and NADH. The depletion of NADH is followed in a fluorescent-based kinetic assay that follows the formation of pyruvate to lactate, as catalyzed LDH. Pyruvate kinase substrates, PEP and ADP, were present in the assay at 0.1 mM and 4 mM respectively. In this kinetic assay initial rates were determined by following the fluorescence of NADH depletion.
NCGC Assay Protocol Summary: Three uL of substrate mix (final concentration, 50 mM Tris-Cl pH 8.0, 200 mM KCl, 15 mM MgCl2, 0.1 mM PEP, 4.0 mM ADP, and 0.2 mM NADH) was dispensed into black-solid 1536 well plates. 23 nL of compounds were delivered by a pin tool and 1 uL of enzyme mix (final concentrations, 10 nM hPK-M1 and 1 uM of LDH) was added. Plates were immediately placed in ViewLux (Perkin Elmer) and NADH fluorescence was determined at 30 second exposure intervals for between 3 and 6 minutes. Data were normalized to the uninhibited controls.

Chain of Pyruvate kinase PKM (Homo sapiens) (P14618 whole entry, looked up, canonical isoform): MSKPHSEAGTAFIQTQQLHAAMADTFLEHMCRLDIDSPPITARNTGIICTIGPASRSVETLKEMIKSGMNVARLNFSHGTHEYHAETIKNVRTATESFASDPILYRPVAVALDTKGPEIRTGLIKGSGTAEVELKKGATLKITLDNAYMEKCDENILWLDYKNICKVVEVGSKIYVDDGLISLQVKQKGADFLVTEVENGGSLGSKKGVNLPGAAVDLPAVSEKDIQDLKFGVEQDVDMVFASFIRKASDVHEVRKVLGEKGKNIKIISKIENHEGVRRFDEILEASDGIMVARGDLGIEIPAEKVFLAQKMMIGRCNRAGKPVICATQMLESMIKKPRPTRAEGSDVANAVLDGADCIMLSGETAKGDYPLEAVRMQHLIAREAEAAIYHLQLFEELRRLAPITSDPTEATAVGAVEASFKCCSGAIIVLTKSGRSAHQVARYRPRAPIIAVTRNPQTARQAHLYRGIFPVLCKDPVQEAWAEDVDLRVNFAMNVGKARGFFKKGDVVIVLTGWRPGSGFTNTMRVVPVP

outcome, inactive:
O=S(=O)(c1c(F)cccc1F)C1CCN(S(=O)(=O)c2ccc3c(c2)OCCO3)CC1
Cc1nc2ccc(S(=O)(=O)N3CCN(S(=O)(=O)c4c(F)cccc4F)CC3)cc2s1
Cc1cc2c(s1)c1cnn(Cc3cccc(Cn4ncc5c6sc(C)cc6n(C)c5c4=O)c3F)c(=O)c1n2C
CS(=O)(=O)Nc1cccc(-c2cc(F)c(S(=O)(=O)N3CCN(S(=O)(=O)c4ccc5c(c4)OCCO5)CC3)cc2F)c1
COCCCc1cc(F)c(S(=O)(=O)N2CCN(S(=O)(=O)c3ccc4c(c3)OCCO4)CC2)cc1F
